Compound activity (PubChem BioAssay)
KB-V1 cytotox – KB-V1 MDR subline cytotoxicity | KB-V1 MDR cells viability, CellTiter-Glo, 72 h | Potency, µM (doses to about 46.1 µM), actives largely listed as cytotoxic | 400,000 compounds, 3.4% hits | AID 1347076; note: % is set by controls: 0 for no effect and ±100 for the full control effect; nearly all actives have a fitted effect of over 60% in size
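KB-V1 cells (P-gp-expressing MDR subline of KB-3-1) in phenol-red-free DMEM with 10% FBS were exposed to library compounds over a concentration series for 72 h at 37 degrees C. Viability read by CellTiter-Glo luminescence; concentration-effect curves fitted after normalization.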
KB-3-1 tox – kills parental KB-3-1 adenocarcinoma cells; AID 1347075; Potency, µM (top dose mostly 46.1 µM), usual class: cytotoxic; 400,000 compounds, 1.4% hits; KB-3-1 viability, CellTiter-Glo ATP luminescence, 72 h; note: % is set by controls: 0 for no effect and ±100 for the full control effect; nearly all actives have a fitted effect of over 60% in size
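Screening of KB-3-1 cells (DMEM, 10% FBS, phenol-red free) ran from lowest to highest compound concentration; after 72 h at 37 °C viability was read luminescently and curves fitted.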
TGFb inhibitor – TGF-b pathway inhibition | HepG2 CAGA-GFP TGF-b/SMAD3 reporter, GFP fluorescence, 18 h; TGF-beta stimulated, 500 pg/mL final | Potency, µM (doses to about 46.1 µM), for inactives: at the highest dose activity, negative = inhibition, hits mostly inhibitors | 410,000 compounds, 1.2% hits | AID 588855; note: % is set by controls: 0 for no effect and ±100 for the full control effect; nearly all actives have a fitted effect of over 65% in size
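First, reporter cells (HEPG2 CAGA-GFP) rested 2 h at 37 degrees C. Next, compounds were pinned in and TGF-beta added to 500 pg/mL final. After 18 h, GFP was imaged per cell and summed per well.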
HepG2 viability – HepG2 cytotoxicity, counter-screen for TGF-b inhibitors; HepG2 CAGA-GFP viability, ATP luminescence, 18 h; Potency, µM (titrated, usually from 46.1 µM), without a hit: at the highest dose activity change, negative = cytotoxicity, actives largely listed as cytotoxic; 410,000 compounds, 0.76% hits
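HepG2 CAGA-GFP cells (1000/well, DMEM with 1% FBS) received compound, then TGF-beta at 500 pg/mL final, and were incubated 18 hours at 37 degrees C. Viability was read by CellTiter-Glo luminescence. Media-only wells were set as complete cell-killing and DMSO as no toxicity.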
ATXN2 expr inh – ATXN2 expression inhibition; HEK-293 ATXN2-luciferase reporter, luminescence, 24 h; Potency, µM (top dose mostly 57 µM), inactives show at the highest dose activity change, negative = inhibition, actives largely listed as inhibitors; 360,000 compounds, 0.72% hits; AID 1745845; note: % is set by controls: 0 for no effect and ±100 for the full control effect; nearly all actives have a fitted effect of over 55% in size
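ATXN2-luciferase reporter cells (luciferase flanked by upstream and downstream ATXN2 gene portions) were treated 24 h at 37 °C with compounds at up to 57 uM. SteadyGlo luminescence gave expression; GF-AFC fluorescence gave viability.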
ATXN viability – viability counter-screen for ATXN expression inhibitors. S2 cells (HEK-293 line with an ATXN2-luciferase reporter) viability, CellTiter-Fluor protease fluorescence, 24 h. Potency, µM (titrated, usually from 56.7 µM), hits mostly cytotoxic. 400,000 compounds, 0.49% hits. AID 651635; note: nearly all actives have a fitted effect of over 40% in size
Active calls of the source: *; [ ] = remark or other dose. In the library only some 5.9% were active in any assay of this set; here they are far more common. Calls come from the whole dose curve; as a rule, active = well fitted curve in the direction sought with a large enough effect; inconclusive = small, poorly fitted or top-dose-only effect, or another doubt; inactive = no such curve, though single readings can be large; an effect the other way counts as inactive or inconclusive. Potency is the fitted concentration of half-maximal effect.

Screening O=C(CSc1n[nH]c(-c2ccc(F)cc2)n1)NCCc1ccccc1 returned TGFb inhibitor -20% and HepG2 viability -3%.
Screening Cc1[nH]n(-c2nc(-c3ccc(Cl)cc3)cs2)c(=O)c1N=Nc1ccc(O)cc1 returned KB-V1 cytotox 15µM*, KB-3-1 tox inconclusive, TGFb inhibitor 6%, HepG2 viability 2% and ATXN2 expr inh inconclusive.
N#Cc1ccc(OCC(O)CN2CCN(c3ncc(C(F)(F)F)cc3Cl)CC2)cc1 (stereo not drawn) was read as KB-V1 cytotox 7.3µM*, KB-3-1 tox 15µM*, TGFb inhibitor inconclusive, HepG2 viability -25%, ATXN2 expr inh inconclusive and ATXN viability inactive.
CCn1c(NCc2cc(OC)ccc2OC)nc2ccccc21 was read as KB-V1 cytotox inactive, KB-3-1 tox inactive, TGFb inhibitor -6%, HepG2 viability -18%, ATXN2 expr inh 17% and ATXN viability inconclusive.
COc1ccc(C)cc1S(=O)(=O)N(CC(=O)N1CCOCC1)Cc1ccccc1 was read as KB-V1 cytotox inconclusive, KB-3-1 tox inactive, TGFb inhibitor -3%, HepG2 viability -16%, ATXN2 expr inh 1% and ATXN viability inactive.
`COc1ccc(-n2c(=O)c3ccccc3n(Cc3ccccc3C)c2=O)c(OC)c1` gave KB-V1 cytotox inactive, KB-3-1 tox inactive, TGFb inhibitor -33%, HepG2 viability -3%, ATXN2 expr inh -18% and ATXN viability inconclusive.
For Cc1cc(NC(=O)CSc2nc(-c3ccco3)cc(C(F)(F)F)n2)n(-c2ccccc2)n1 the results were KB-V1 cytotox 4.1µM*, KB-3-1 tox 5.8µM*, TGFb inhibitor -26%, HepG2 viability -1%, ATXN2 expr inh inconclusive and ATXN viability inactive.
O=C(CCCN1CCOCC1)c1ccc2c(c1)OCCO2 was read as KB-V1 cytotox inactive, KB-3-1 tox inactive, TGFb inhibitor -1%, HepG2 viability -5%, ATXN2 expr inh -13% and ATXN viability inconclusive.
Screening O=C(CC1OCC2CCCN2C1=O)Nc1ccc([N+](=O)[O-])cc1 (stereo not drawn) returned KB-V1 cytotox inactive, KB-3-1 tox inactive, TGFb inhibitor 5%, HepG2 viability -1%, ATXN2 expr inh -3% and ATXN viability inconclusive.
Screening N#C/C(=C(\O)Cc1ccccc1)c1nc2ccccc2[nH]1 returned KB-V1 cytotox inactive, KB-3-1 tox inconclusive, TGFb inhibitor -15%, HepG2 viability -23%, ATXN2 expr inh -25% and ATXN viability inconclusive.
`COc1ccccc1C(=O)Nc1ccc(S(=O)(=O)N2CCc3ccccc32)cc1` gave KB-V1 cytotox inconclusive, KB-3-1 tox inactive, TGFb inhibitor -9%, HepG2 viability -5%, ATXN2 expr inh 12% and ATXN viability inactive.
Screening COc1ccccc1Cc1nc2ccccc2nc1SCC(=O)N1CCC(C)CC1 returned KB-V1 cytotox inactive, KB-3-1 tox inactive, TGFb inhibitor 16µM*, HepG2 viability -60%, ATXN2 expr inh 1% and ATXN viability inconclusive.
CCn1c(=O)cc(OCC(=O)NCc2ccc(F)cc2Cl)c2ccccc21 was read as KB-V1 cytotox inconclusive, KB-3-1 tox inactive, TGFb inhibitor -24%, HepG2 viability -44%, ATXN2 expr inh -15% and ATXN viability inactive.
COc1cccc(CNC(=O)c2nn(-c3ccc(C)cc3)c(=O)c3c2c2ccccc2n3C)c1 was read as KB-V1 cytotox inactive, KB-3-1 tox inactive, TGFb inhibitor 4%, HepG2 viability -3%, ATXN2 expr inh -3% and ATXN viability inactive.
